The text below walks through data of PubChem BioAssay AID488859 (Sanford-Burnham Center for Chemical Genomics, 2010).

Hit rate of the full screen: of about 1,400 compounds, about 970 (69%) were called active. Inconclusive results (about 5%) are left out. Rule as the data show it: active = inhibition above about 45%; inconclusive = no clear call, values can overlap the other calls; inactive = below that. The set was probably picked from earlier hits. The list is a sample of the results.

For the experiment, the target named is Ubiquitin-conjugating enzyme E2 N (Homo sapiens) (UniProt P61088). Kind of experiment: UBC13 polyubiquitination inhibitors, single-point retest, confirmation, biochemical, TR-FRET, single concentration (AID 488859). The conditions noted are these: at 10 µM, hits give high values.
Chain of Ubiquitin-conjugating enzyme E2 N (Homo sapiens) (P61088 whole entry, looked up): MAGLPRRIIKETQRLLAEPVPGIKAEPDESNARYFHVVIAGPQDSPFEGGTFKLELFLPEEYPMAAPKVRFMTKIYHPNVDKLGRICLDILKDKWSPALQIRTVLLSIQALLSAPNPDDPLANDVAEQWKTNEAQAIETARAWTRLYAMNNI
For the compound `CNCC(O)c1cc(F)c(OCc2ccccc2)c(OCc2ccccc2)c1F` (stereo unspecified), the inhibition was 50.4% (active).

One may read the inhibition as the share of the control response that was lost under treatment.
